# Laboratory results: the supplement of paper PMC7366291
# Where a name gives a salt, the structure may show the parent alone. ± gives the standard deviation or the standard deviation of the averaged measurements.
# Key:
# Conditions in all cases: 25 µM; exposure: 24-48 hpf
# [1] = tested on: Danio rerio Tg(wt1b:EGFP) embryo, pronephros; test: glomerular separation, fold change vs DMSO control; higher = glomeruli further apart (abnormal)
# Outline: (§1)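 Using a Fiji macro, distances and angles were calculated from 16 reference points set by hand on maximum projections of pronephroi imaged dorsally (470 nm, 10 z-slices) in agarose-filled 96-well plates. The dechorionated Tg(wt1b:EGFP) zebrafish embryos had received 25 μM compound in 0.5% DMSO in HEPES-buffered E3 with 0.003% PTU from 24 to 48 hpf at 28.5°C. Values more than 2 SD from a feature's mean were excluded. Each feature appears as a fold change over the mean of DMSO-treated embryos from the same day.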
# [2] = tested on: Danio rerio Tg(wt1b:EGFP) embryo, pronephros; test: glomerular width (mean of left and right), fold change vs DMSO control; higher = wider glomerulus
# Outline: as §1
# [3] = tested on: Danio rerio Tg(wt1b:EGFP) embryo, pronephros; test: fraction of imaged embryos annotated as normal kidney; higher = less nephrotoxic; extreme values may be limits of the assay
# Outline: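 Dechorionated Tg(wt1b:EGFP) zebrafish embryos were incubated with 25 μM compound in 0.5% DMSO, 5 mM HEPES-buffered E3 and 0.003% PTU from 24 to 48 hpf at 28.5°C. Pronephroi were then imaged by widefield fluorescence, and the fraction of embryos per treatment assigned by hand to the normal-kidney category is given.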
# [4] = tested on: Danio rerio Tg(wt1b:EGFP) embryo, pronephros; test: pronephric angle neck segment to proximal convoluted tubule (mean of left and right), fold change vs DMSO control; higher = larger pronephric angle
# Outline: as §1
Structure (SMILES),glomerular separation [1],glomerular width [2],fraction of imaged embryos annotated as normal kidney [3],pronephric angle neck segment [4]
Nc1ccc(S(=O)(=O)NC(=O)c2ccccc2)cc1 [Sulfabenzamide],1.2 ± 0.49,0.98 ± 0.04,0.667,1.09 ± 0.0044
Nc1ccc(S(=O)(=O)Nc2ccccn2)cc1 [Sulfapyridine],0.906 ± 0.35,1.07 ± 0.03,0.75,1 ± 0.083
CCOCCn1c(N2CCCN(C)CC2)nc2ccccc21 [Emedastine],0.707 ± 0.16,0.979 ± 0.051,0.917,0.9917 ± 0.0031
CC[N+](CC)(CC)CCOc1cccc(OCC[N+](CC)(CC)CC)c1OCC[N+](CC)(CC)CC [Gallamine triethiodide],1.13 ± 0.48,1.03 ± 0.04,0.833,0.998 ± 0.034
Cc1cc(-n2c(=O)[nH]c(=O)n(C)c2=O)ccc1Oc1ccc(SC(F)(F)F)cc1 [Toltrazuril],1.34 ± 0.62,0.8688 ± 0.0053,0.5,1.09 ± 0.045
CCCCc1oc2ccccc2c1C(=O)c1cc(I)c(OCCN(CC)CC)c(I)c1 [Amiodarone hydrochloride],2 ± 1.1,0.862 ± 0.021,0.4,1.14 ± 0.13
C#C[C@]1(OC(C)=O)CC[C@H]2[C@@H]3CCC4=C[C@@H](OC(C)=O)CC[C@@H]4[C@H]3CC[C@@]21C [Ethynodiol diacetate],1.12 ± 0.65,0.958 ± 0.052,0.75,1.13 ± 0.057
CC(C)c1nc(CN(C)C(=O)N[C@H](C(=O)N[C@@H](Cc2ccccc2)C[C@H](O)[C@H](Cc2ccccc2)NC(=O)OCc2cncs2)C(C)C)cs1 [Ritonavir],1.18 ± 0.61,0.961 ± 0.094,1,1.02 ± 0.033
CCCNC(C)(C)COC(=O)c1ccccc1 [Meprylcaine hydrochloride],1.08 ± 0.26,0.936 ± 0.03,1,0.9842 ± 0.0035
CCc1cccc(CC)c1NC(=O)CN(CC(=O)O)CC(=O)O [Etifenin],1.34 ± 0.55,1.052 ± 0.01,0.667,1.01 ± 0.015
Cc1nnc(NS(=O)(=O)c2ccc(N)cc2)s1 [Sulfamethizole],0.838 ± 0.34,1.06 ± 0.087,0.667,1.06 ± 0.028
Cc1cccc(Nc2ccncc2S(=O)(=O)NC(=O)NC(C)C)c1 [Torsemide],1.12 ± 0.3,0.95 ± 0.015,1,0.905 ± 0.03
COc1ccc(CC2c3cc(OC)c(OC)cc3CC[N+]2(C)CCC(=O)OCCCCCOC(=O)CC[N+]2(C)CCc3cc(OC)c(OC)cc3C2Cc2ccc(OC)c(OC)c2)cc1OC (stereo unspecified) [Atracurium besylate],1.2 ± 0.6,0.944 ± 0.012,0.917,0.954 ± 0.016
C[C@@H]1C[C@H]2[C@@H]3CCC4=CC(=O)C=C[C@]4(C)[C@@]3(Cl)[C@@H](O)C[C@]2(C)[C@@]1(OC(=O)c1ccco1)C(=O)CCl [Mometasone furoate],0.99 ± 0.37,1.26 ± 0.082,0.455,0.993 ± 0.085
O=C1CCc2ccc(OCCCCN3CCN(c4cccc(Cl)c4Cl)CC3)cc2N1 [Aripiprazole],0.976 ± 0.16,0.888 ± 0.06,1,1.08 ± 0.033
CC(=O)c1ccc2c(c1)N(CCCN(C)C)c1ccccc1S2 [Acetopromazine maleate salt],0.953 ± 0.23,0.924 ± 0.071,1,0.969 ± 0.02
CC(=O)O[C@H]1C[C@@H]2CC[C@@H]3[C@H](CC[C@@]4(C)[C@H]3C[C@H]([N+]3(C)CCCCC3)[C@@H]4OC(C)=O)[C@@]2(C)C[C@@H]1N1CCCCC1 [Vecuronium bromide],1.01 ± 0.35,0.967 ± 0.024,1,1.03 ± 0.028
CC(=O)Nc1c(I)c(NC(C)=O)c(I)c(C(=O)O)c1I [Diatrizoic acid dihydrate],1.34 ± 0.56,1.03 ± 0.016,0.583,1.05 ± 0.033
C[C@]12CCC(=O)C=C1C=C[C@@H]1[C@@H]2CC[C@@]2(C)[C@H]1CC[C@@]21CCC(=O)O1 [Canrenone],1.24 ± 0.51,0.798 ± 0.02,0.818,1.07 ± 0.031
CC(C)[C@H](N)C(=O)OCCOCn1cnc2c(=O)nc(N)[nH]c21 [Valacyclovir hydrochloride],0.851 ± 0.28,1 ± 0.066,0.917,0.955 ± 0.044
COc1ccc2c(c1)N(C[C@H](C)CN(C)C)c1ccccc1S2 [Methotrimeprazine maleat salt],1.16 ± 0.65,0.993 ± 0.037,0.909,1.02 ± 0.016
COc1ccc2[nH]c([S+]([O-])Cc3ncc(C)c(OC)c3C)nc2c1 (stereo unspecified) [Omeprazole],1.15 ± 0.38,0.935 ± 0.073,0.667,1.1759 ± 0.00043
CCCCC(=O)N(Cc1ccc(-c2ccccc2-c2nnn[nH]2)cc1)[C@H](C(=O)O)C(C)C [Valsartan],0.756 ± 0.22,1.09 ± 0.026,1,0.991 ± 0.021
CN(CCOc1ccc(NS(C)(=O)=O)cc1)CCc1ccc(NS(C)(=O)=O)cc1 [Dofetilide],1.35 ± 0.35,0.982 ± 0.025,0.583,1.01 ± 0.07
